{
  "source": "PubChem BioAssay (NCATS)",
  "note": "Inconclusive results are not listed. A number with no mark means an inactive call. The source made the active and inactive calls. The call rests on the fitted dose curve; in most records, active means well fitted inhibition curve with a large enough effect; inconclusive means small, poorly fitted or top-dose-only effect; inactive means flat fitted curve, though single readings scatter. On the % scale 0 is the no-effect control and ±100 the full control effect; potency means the concentration at half of the fitted maximal effect.",
  "data": [
    {"test": "P-glycoprotein substrates identified in KB-8-5-11 adenocarcinoma cell line, qHTS therapeutic library screen (AID 1346987); further: nearly all actives have a fitted effect of over 65% in size", "details": "KB-8-5-11 (P-gp overexpressing) viability, CellTiter-Glo, 72 h; series mostly up to 44.5 µM; activity change, negative = cytotoxicity: at the top concentration", "source_text": "The ATP-binding cassette transporters P-glycoprotein (P-gp) is known to limit brain penetration of many chemotherapy drugs. […] As such, we developed a high-throughput screen (HTS) to identify substrates of P-gp from a series of chemical libraries including the National Center for Advancing Translational Sciences Pharmaceutical Collection NPC, 2,816 compounds), testing a total of 10,804 compounds, most of which have known mechanisms of action. We used the CellTiter-Glo viability assay to test library compounds against the parental KB-3-1 human cervical adenocarcinoma cell line and the colchicine-selected sub-line KB-8-5-11 that over-expresses P-gp. KB-8-5-11 cells were also tested in the presence of a P-gp inhibitor (tariquidar) to assess reversability of transporter-mediated resistance. Of the tested compounds, a total of 90 P-gp substrates were identified including 55 newly identified P-gp substrates. Substrates were confirmed using an orthogonal killing assay against HEK-293 cells transfected with P-gp. As exemplars, we confirmed that […] (cyclin-dependent kinase inhibitor); AT9283, (Janus kinase 2/3 inhibitor); ispinesib (kinesin spindle protein inhibitor); gedatolisib (PKI-587, phosphoinositide 3-kinase/mammalian target of rampamycin inhibitor); GSK-690693 (AKT inhibitor); and KW-2478 (heat shock protein 90 inhibitor) were substrates , and direct ATPase stimulation was assessed. ABCG2 was also found to confer high levels of resistance to AT9283, GSK-690693 and gedatolisib, while ispinesib, AT7519 and KW-2478 were weaker substrates.\nThe HeLa derivative cell line, KB-3-1, and its colchicine-selected, P-gp-overexpressing subline, KB-8-5-11 were maintained in DMEM with 10% FCS and Pen/Strep with glutamine at 37 degree C in 5% CO2. For KB-8-5-11 cells, colchicine was added to the medium at a concentration of 100 ng/mL. HEK-293 cells transfected with empty vector (pcDNA) or vector containing human ABCB1 (MDR-19) or ABCG2 (R-5) have been described previously (Robey, Lin, Qiu, Chan & Bates, 2011) and were maintained in EMEM supplemented with 10% FCS, Pen/Strep and glutamine with 2 mg/ml G418 to select for the expression of the transporter. Cultures were confirmed to be free of mycoplasma infection using the MycoAlert Mycoplasma Detection Kit (Lonza, Walkersville, MD). For the screen, assay medium was identical to culture medium except for KB-8-5-11 where colchicine was excluded from the medium.\nAll cell lines were plated into 1536-well plates at 500 cells/well in 5 uL media. Compounds were then pinned in dose-response using a 1536-head pin tool (Kalypsis, San Diego, CA) and plates were incubated at 37 degree C in 5% CO2 for an additional 72 h. CellTiter-Glo reagent (Promega) was dispensed into the wells, incubated for 5 min and luminescence was read on a ViewLux instrument (Perkin-Elmer). Cytotoxic compounds were defined as those that yielded a curve class of -1.1, -1.2, -2.1, -2.2, -2.3, or -2.4, a maximum response of >50% and an AC50 of < 10 uM. Cherry-picked hits from screening analysis were tested with both the KB pair of cell lines, and the pcDNA (empty vector control) and MDR-19 (P-gp overexpressing) pair were tested, in the absence and presence of tariquidar.", "values": [
      {"smiles": "COC1(c2sc3c(N4CCOCC4)nc(-c4cnc(N)nc4)nc3c2C)COC1", "Potency": "0.184 µM (active)"},
      {"smiles": "CCc1c(C(=O)NNC(=O)[C@@H](O)c2cc(F)cc(F)c2)ccc(O)c1C", "outcome": "inactive"},
      {"smiles": "O=Nc1c2[nH]c3ccccc3nc-2c2ccccc12", "activity change, negative = cytotoxicity": "-23.8%"},
      {"smiles": "CSC(Cc1ccc(Cl)cc1)C(=O)Nc1ccc(Cl)cc1C(=O)O", "note": "(stereo not given)", "activity change, negative = cytotoxicity": "-7.77%"},
      {"smiles": "CN1CCN(Cc2ccc(Nc3ncc(Cl)c(Nc4ccccc4S(=O)(=O)N(C)C)n3)cc2)CC1", "Potency": "0.0668 µM (active)"},
      {"smiles": "CC(C)(C)n1nc(-c2cccc3ccccc23)c2c(N)ncnc21", "activity change, negative = cytotoxicity": "-25.5%"},
      {"smiles": "O=C1/C(=C/c2ccc(O)c(O)c2)Oc2ccccc21", "activity change, negative = cytotoxicity": "-29.2%"},
      {"smiles": "CN1C/C=C/CCOc2cccc(c2)-c2ccnc(n2)Nc2cccc(c2)C1", "Potency": "0.231 µM (active)"},
      {"smiles": "Cc1cc2nc(NCCCO)n(CC(=O)c3cc(C(C)(C)C)c(O)c(C(C)(C)C)c3)c2cc1C", "Potency": "18.4 µM (active)"},
      {"smiles": "CN(C)CCOc1ccc(-c2nc(-c3ccc4c(c3)CC/C4=N/O)c(-c3ccncc3)[nH]2)cc1", "outcome": "inactive"},
      {"smiles": "C=C(C)[C@@H]1CCC2=CC(=O)C[C@@H](C)[C@]2(C)C1", "activity change, negative = cytotoxicity": "-0.0264% [at 93.4 µM]"},
      {"smiles": "CC1=CC(=O)C(C(C)C)=CC1=O", "activity change, negative = cytotoxicity": "2.06%"},
      {"smiles": "O=C1NC(=O)/C(=C\\c2ccc3c(c2)OC(F)(F)O3)S1", "activity change, negative = cytotoxicity": "-21.1%"},
      {"smiles": "[2H]C([2H])([2H])C(OC(=O)[C@H](C)N[P@](=O)(OC[C@H]1O[C@@H](n2ccc(=O)[nH]c2=O)[C@](C)(F)[C@@H]1O)Oc1ccccc1)C([2H])([2H])[2H]", "activity change, negative = cytotoxicity": "0.541%"},
      {"smiles": "CC(C)=CCC/C(C)=C/CC/C(C)=C/CSc1ccccc1C(=O)O", "activity change, negative = cytotoxicity": "-6.5%"},
      {"smiles": "C#C[C@]1(OC(C)=O)CC[C@H]2[C@@H]3CCC4=CC(=O)CC[C@@H]4[C@H]3CC[C@@]21C", "Potency": "3.66 µM (active)"},
      {"smiles": "Cc1c[nH]c(/C=C2\\C(=O)Nc3ccccc32)c1CCC(=O)O", "activity change, negative = cytotoxicity": "-10.9%"},
      {"smiles": "CCOC(=O)N1CCN(C(=O)Cn2sc3nc(C)cc(C)c3c2=O)CC1", "activity change, negative = cytotoxicity": "1.11%"},
      {"smiles": "O=C1O[C@H](C(O)CO)C(=O)C1=O", "note": "(stereo not given in full)", "activity change, negative = cytotoxicity": "2.35%"},
      {"smiles": "Cc1cc(N2CCOCC2)cc2[nH]c(-c3c(NCC(O)c4cccc(Cl)c4)cc[nH]c3=O)nc12", "note": "(stereo not given)", "Potency": "5.8 µM (active)"},
      {"smiles": "Nc1ncnc(Nc2ccc(OCc3ccccc3)c(Cl)c2)c1/C=N/OCCN1CCOCC1", "Potency": "16.4 µM (active)"},
      {"smiles": "CC1(C)CC[C@]2(C(=O)OC3OC(CO)C(O)C(O)C3O)CC[C@]3(C)C(=CCC4[C@@]5(C)CC[C@H](OC6OC(C(=O)O)C(O)C(O)C6O)C(CO)(CO)C5CC[C@]43C)[C@@H]2C1", "note": "(stereo not given in full)", "outcome": "inactive [at 9.29 µM]"},
      {"smiles": "O=C(NCCO)c1cc(C(=O)NCCO)cc(C(=O)NCCO)c1", "outcome": "inactive"},
      {"smiles": "Cc1cc(Nc2nn(-c3ccccc3)c(=O)c3ccccc23)n[nH]1", "Potency": "11.6 µM (active)"},
      {"smiles": "C[C@@]1(F)[C@H](O)[C@@H](CO)O[C@H]1n1ccc(N)nc1=O", "activity change, negative = cytotoxicity": "1.05%"},
      {"smiles": "COC(=O)[C@]12CCC(C)(C)C[C@@H]1[C@@H]1C(=O)C=C3[C@]4(C)C=C(C#N)C(=O)C(C)(C)[C@@H]4CC[C@@]3(C)[C@]1(C)CC2", "Potency": "1.46 µM (active)"},
      {"smiles": "CC(Sc1nc2c(cnn2-c2cccc(Cl)c2)c(=O)[nH]1)C(N)=O", "note": "(stereo not given)", "activity change, negative = cytotoxicity": "-7.84%"},
      {"smiles": "CC(C)n1nc(Cc2cccc3ccccc23)c2c(N)ncnc21", "Potency": "18.4 µM (active)"},
      {"smiles": "NS(=O)(=O)c1cccc(N=Cc2c(O)[nH]c3ccccc23)c1", "activity change, negative = cytotoxicity": "-18%"},
      {"smiles": "CC(C)n1cc(-c2ccc(Oc3ccccc3)cc2)c2c(N)ncnc21", "Potency": "9.2 µM (active)"},
      {"smiles": "CCS(=O)(=O)N(Cc1cccnc1)c1cccc(-c2ccc(C#N)cc2)c1", "Potency": "23.1 µM (active)"},
      {"smiles": "OCCn1cc(-c2ccc3c(c2)CC/C3=N\\O)c(-c2ccncc2)n1", "activity change, negative = cytotoxicity": "-7.52%"},
      {"smiles": "O=C1NCCSc2c1sc1ccc(O)cc21", "Potency": "10.3 µM (active)"},
      {"smiles": "Cc1cc2ncc(-c3ccccc3)nc2cc1C", "activity change, negative = cytotoxicity": "-2.3%"},
      {"smiles": "O=S(=O)(c1cccc2ccccc12)n1ccc2ccc(N3CCN4CCCC4C3)cc21", "note": "(stereo not given)", "Potency": "20.6 µM (active)"},
      {"smiles": "CN1CCC(c2c(O)cc(O)c3c(=O)cc(-c4ccccc4Cl)oc23)C(O)C1", "note": "(stereo not given)", "Potency": "0.517 µM (active)"},
      {"smiles": "O=C1NC(=O)C(c2c[nH]c3ccccc23)=C1c1c[nH]c2ccccc12", "activity change, negative = cytotoxicity": "-10.3%"},
      {"smiles": "C=C1/C(=C/C=C2\\CCC[C@]3(C)[C@@H]([C@H](C)/C=C/C(=O)C4CC4)CC[C@@H]23)C[C@@H](O)C[C@@H]1O", "activity change, negative = cytotoxicity": "-26.1%"},
      {"smiles": "Oc1cccc(-c2nc(N3CCOCC3)c3sccc3n2)c1", "Potency": "4.61 µM (active)"},
      {"smiles": "Cc1cn([C@H]2C[C@H](O)[C@@H](CO)O2)c(=O)nc1N", "activity change, negative = cytotoxicity": "-8.94%"}
    ]}
  ]
}
